The full ranking holds about 68,000 sequences; the median of “fluorescence intensity (a.u.)” is about 9,100, and the highest 2% start at about 16,000. What follows is part of a selection rich in the highest values, with near analogues and random picks from the rest.

Chain of OsWRKY34 (Q0JBA9 entry or part of it): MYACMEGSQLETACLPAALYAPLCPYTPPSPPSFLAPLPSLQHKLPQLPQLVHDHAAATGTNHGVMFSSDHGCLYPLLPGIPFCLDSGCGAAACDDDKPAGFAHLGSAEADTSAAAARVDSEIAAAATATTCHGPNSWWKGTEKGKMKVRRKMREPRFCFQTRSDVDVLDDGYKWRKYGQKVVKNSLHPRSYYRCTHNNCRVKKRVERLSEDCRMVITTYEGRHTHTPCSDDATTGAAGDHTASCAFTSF

This assay deals with OsWRKY34 (Oryza sativa, UniProt Q0JBA9 1-250). As to the kind of experiment: protein-binding microarray (RPBM); PBS, 2% BSA, 51.3 ng/ul salmon testes DNA, 50 uM zinc acetate, 200 nM TF, 25 C, 1 h; high values mean tight binding. Particulars: protein: recombinant; tags: N-terminal polyhistidine and DsRed monomer fusion (pET32a); label: CyDye5-dUTP incorporated in the synthesized complementary strand; 3' TTTTT single-stranded linker to array surface; dsDNA, one strand shown. Summed up:
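In PBS with 2% BSA, salmon testes DNA and 50 µM zinc acetate, 200 nM protein was incubated on a custom Agilent array at 25 °C for 1 h and then washed off. The array had been made double-stranded by primer extension with Cy5-dUTP and blocked with 2% BSA. The proteins were transcription factors fused N-terminally to polyhistidine and DsRed, expressed in E. coli BL21-CodonPlus and purified on Ni–NTA. The binding signal is per-feature fluorescence intensity (arbitrary units) from an Axon 4000B scanner.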
With “CCATCAGTTGACCATGTGTTGACCGTTAACTCTCAAGTAACGGAGTCACCTAGTGCAG”, the binding signal is 9190 fluorescence intensity (a.u.).

Regarding “CAAACGTACTCCTACTCTCCAAGCAGCCTATATAAACCACCGGAGTCACCTAGTGCAG”, the binding signal was 8590 fluorescence intensity (a.u.). On to “CCACCCTTTTTCTCTGCTTCCAGTGTACGTTTTCGAATAACGGAGTCACCTAGTGCAG”, for which the binding signal is 9880 fluorescence intensity (a.u.). As for “GACTTGATTTTTTTTCTTAATTTGACCTTTTAATTTCAAACGGAGTCACCTAGTGCAG”, the binding signal is 8080 fluorescence intensity (a.u.). The figure for “CCCTCCTCTCCGCGCGCGCCACCTGTCCATCCGCGCGGAGCGGAGTCACCTAGTGCAG” is 8970 fluorescence intensity (a.u.); for “TTTTTTCTTTTTTTTTTTGTTTTTTCTCGCCTTTTTTTCCCGGAGTCACCTAGTGCAG” it is 11900 fluorescence intensity (a.u.). The figure for “GAGAACCTAATTGTGAGGCTCCTAGTTACACGACAAATCACGGAGTCACCTAGTGCAG” is 56300 fluorescence intensity (a.u.); for “GTGGGTGGTGGTTTTTTTTTCCTTTTTCCTGGTTACGACCCGGAGTCACCTAGTGCAG” it is 23700 fluorescence intensity (a.u.). The figure for “TCCGTATTTTAATGTATGACGCCGTTGACTTTTTATCCAACGGAGTCACCTAGTGCAG” is 21400 fluorescence intensity (a.u.); for “GCGGCCGGTCCGAGCGAGCGGAGAGGGAGGAGGCGGGGAGCGGAGTCACCTAGTGCAG” it is 8360 fluorescence intensity (a.u.); for “CCATCGGTACCATCTGTTTCGTCTACTTCCTTTGTAATCTCGGAGTCACCTAGTGCAG” it is 9150 fluorescence intensity (a.u.). With “GATGTTCCTGGCCGTGATCGAGCTCCTGCGTTCTTGCTTACGGAGTCACCTAGTGCAG”, the binding signal is 10400 fluorescence intensity (a.u.).

“GTTTGTAACGTATTTTAGCTCGCTTTATAACGGGGCAGTTCGGAGTCACCTAGTGCAG”: the binding signal is 8160 fluorescence intensity (a.u.). On to “TTTTCTTGTTTGATTGACATAATGGGCCCTACATATTTTTCGGAGTCACCTAGTGCAG”, for which the binding signal is 8440 fluorescence intensity (a.u.). On to “TCACCGATTCACTCTCCTAGTCCTAGAGTCCTGGTCCATCCGGAGTCACCTAGTGCAG”, for which the binding signal is 8440 fluorescence intensity (a.u.). Under “CGATCTCAGCTGTCACTCACTATGTGGTTCATCTAACTGACGGAGTCACCTAGTGCAG” stands 9510 fluorescence intensity (a.u.); under “CGTGGCCCATCTCCAATTCTCCAGTTGCTTCCTTTTCGTTCGGAGTCACCTAGTGCAG”, 12600 fluorescence intensity (a.u.). As to “CCATTGTGTCATTCAGTTATTGTTACTTTCAGTTGTTCTACGGAGTCACCTAGTGCAG”, the binding signal was 12200 fluorescence intensity (a.u.).

Turning to “GCTTTGAACACTCATCTCCTCACCGTGTTTGTTAGAGCTCCGGAGTCACCTAGTGCAG”, the binding signal was 11200 fluorescence intensity (a.u.). Turning to “GGGATATATCCTTTGACCGGTCAAACCTCGCGACTTCTTCCGGAGTCACCTAGTGCAG”, the binding signal was 18800 fluorescence intensity (a.u.). Regarding “CTCTCTTCTTCTTCCTCGCTTTGCTTGGGTTGGGTTGGAGCGGAGTCACCTAGTGCAG”, the binding signal was 14800 fluorescence intensity (a.u.). Turning to “CACAGCGTCCACACCCGCGCCGCCGCCGCCCTCACCCTCGCGGAGTCACCTAGTGCAG”, the binding signal is 8760 fluorescence intensity (a.u.). On to “GCCTGGTTTTATAAGTTGTGGGATGGGTTATATCTAGTATCGGAGTCACCTAGTGCAG”, for which the binding signal is 28800 fluorescence intensity (a.u.). Regarding “AAGCAGCAAAAGTCACACATACACTCTCTCTGCTACTACTCGGAGTCACCTAGTGCAG”, the binding signal was 8160 fluorescence intensity (a.u.). On to “GTGGTCCGGTGGTGGGGTGATGGGGCGTGGCGGTTCTGTCCGGAGTCACCTAGTGCAG”, for which the binding signal was 15400 fluorescence intensity (a.u.).

As for “ATGGGTTGGGACTGTCCTGGTGCGCGATTACTAACGTGGACGGAGTCACCTAGTGCAG”, the binding signal is 8790 fluorescence intensity (a.u.). Regarding “TTTTGGTACGTTATTAGTGTGTGTATCAGTTTTTAAGTTCCGGAGTCACCTAGTGCAG”, the binding signal is 9430 fluorescence intensity (a.u.).

For the sequence “TACTGCAACTCTGCAAGCACATTGATCAATCGATCAATCCCGGAGTCACCTAGTGCAG”, the binding signal is 8450 fluorescence intensity (a.u.). In the case of “GCTGTACCAGTACTGACCGGGGTGGGGTGGCGGGAGCGGACGGAGTCACCTAGTGCAG”, the binding signal is 14600 fluorescence intensity (a.u.).

Consider “CTCCCGAGGAAGATGACGAGGAGTCAGTCAACAGTTGACTCGGAGTCACCTAGTGCAG”, for which the binding signal was 8130 fluorescence intensity (a.u.). “TGTTTGACGCCGTTGACTTTTTAACACATGTTTGACCGTTCGGAGTCACCTAGTGCAG”: the binding signal is 41700 fluorescence intensity (a.u.). Under “TTATAACATGTCATTAATAAAGGGCATTATGCAACTAATACGGAGTCACCTAGTGCAG” stands 64200 fluorescence intensity (a.u.); under “TTCCTCCGTTTTTTTTATTCCTGCAACTAAAAGGTATTCTCGGAGTCACCTAGTGCAG”, 8860 fluorescence intensity (a.u.); under “TAATTACCTCTCTTTAGTTTTGGGGTATGTGTGCTTGGTTCGGAGTCACCTAGTGCAG”, 9680 fluorescence intensity (a.u.). Consider “GGCGCTTTATTCAATTGGTCCGCTCTCGGTCTCCTGCACGCGGAGTCACCTAGTGCAG”, for which the binding signal is 8270 fluorescence intensity (a.u.). Turning to “CTATCAATTCGCTCTATTATGTCGCTCAATTCTCTCTCGCCGGAGTCACCTAGTGCAG”, the binding signal was 8650 fluorescence intensity (a.u.). For the sequence “GCAGCAGGGAGGTGGGGCGCAGGAGGAAGAAGAAGAGGGACGGAGTCACCTAGTGCAG”, the binding signal was 13300 fluorescence intensity (a.u.).

“CTTTTTTTTGATTTTTTTTATTTGTGGTTTGGATGTTTTTCGGAGTCACCTAGTGCAG”: the binding signal was 9280 fluorescence intensity (a.u.). Regarding “TATATATATATATATATATATATATATATATATAAAGAGACGGAGTCACCTAGTGCAG”, the binding signal was 11100 fluorescence intensity (a.u.). Regarding “GGCGGGGTTGGGGCGGCAGGCGGCTGTGAGGTTCTTGATTCGGAGTCACCTAGTGCAG”, the binding signal is 16100 fluorescence intensity (a.u.).

On to “CCTTTTTAGTCGGACTTCTTTTTCTTTTTTACCGACTTTGCGGAGTCACCTAGTGCAG”, for which the binding signal is 10300 fluorescence intensity (a.u.). With “TGGTCTTGCTGGTTGCTGCGTATTTGGCTGTATTGGTTATCGGAGTCACCTAGTGCAG”, the binding signal is 8380 fluorescence intensity (a.u.). For the sequence “TCTCCGTTGTAATATGTTCTTTGTCCTCGATGTGTTTCCGCGGAGTCACCTAGTGCAG”, the binding signal is 11400 fluorescence intensity (a.u.).

The record behind these values is publication PMC7819943, “Rice protein-binding microarrays: a tool to detect cis-acting elements near promoter regions in rice”.
